Several values for one entry are separate records, joined by “and”; a condition that tells them apart may be missing. Equal entries are not always repeated. The panel holds about 83,000 compounds, 20% with a hit somewhere; the sample as a whole holds those more often.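 For each line, cells grew in 96-well plates with the test compound present at a single concentration for 48 hours.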 Values without a mark were called inactive. Activity calls are given as the source filed them. How the source made its calls: active means growth percent below 10; inactive means the rest.

The test system of the test is BT-549 breast. The experiment in a line: NCI-60 one-dose screen, 48 h (100 = growth as untreated, 0 = no growth, -100 = all killed). The following applies: 10 µM unless noted.
On to `COCCn1cc(-c2nc(-c3cn(CCOC)c4ncccc34)cs2)c2ccccc21`, for which the growth was 77.7%.

Take `O=C(N=Nc1c(O)[nH]c2ccccc12)Nc1ccccc1Cl`: the growth was 96.6%.

With `CC1(C)C(N)=Nc2cc(OCCCN3Cc4ccc(OCCc5cn(CC(=O)N6CCC(CCN7CCCC7)CC6)nn5)cc4C3)c(OCC3CC3)cc21`, the growth was 100%.

In the case of `COc1ccc(CN2CCc3c(Cl)nc(N)nc3C2=O)c(OC)c1`, the growth is -20.3% [100 µM] (active).

In the case of `C=C(CNCCO)[C@@H]1CC[C@]2(CO)CC[C@]3(C)[C@H](CC[C@@H]4[C@@]5(C)CCC(NCCc6ccc(O)cc6)C(C)(C)[C@@H]5CC[C@]43C)[C@@H]12` (stereo partly drawn), the growth is -79.2% (active).

On to `COc1ccc2nc3cc(Cl)ccc3c(NCCCNCCC(C)O)c2c1` (stereo not drawn), for which the growth is -1.95% (active).

As for `Clc1ccc(CNc2ccc3nc(CCC4CCCCC4)[nH]c3c2)cc1`, the growth was 83.3%.

In the case of `Nc1n[nH]c2cccc(C#Cc3cccc(NC(=O)c4ccc(N5CCOCC5)c(C(F)(F)F)c4)c3)c12`, the growth was 14.2%.

Turning to `ON=C1CCCCCCCC1`, the growth is 110% and 101%.

`Cc1ccc(C(=O)Nc2ccc(CN3CCN(C)CC3)c(C(F)(F)F)c2)cc1C#Cc1cnc(N)cc1C#N`: the growth was 13.9%.

Take `COc1nc(=O)n(C2C=CC(=O)O2)cc1F` (stereo not drawn): the growth was 81.2%.

`OB(O)c1ccsc1-c1nc2ccc3[nH]ncc3c2c2c1CCCC2`: the growth is 47.1%.

For `Cc1ccc(NC(=O)c2sc3nc(C)c(C(=O)c4ccccc4)cc3c2N)cc1`, the growth is 84.7%.
